Source: PubChem BioAssay (University of Kansas High Throughput Screening Laboratory)
This excerpt belongs to a sample that is enriched for hits.
mHTT CaM bind = inhibitors of human mutant huntingtin-calmodulin interaction; inhibition, % at 15 µM; actives 3.6% (n = 190,000); AlphaScreen His-mHTT/GST-CaM binding, luminescence; P42858
Pf apPOL inh = Pf-apPOL DNA polymerase inhibition; Recombinant Pf-apPOL, molecular beacon fluorescence, 1.5 h; inhibition, % at 10 µM; actives 0.25% (n = 210,000)
A number is an active result; n = inactive; x = no result shown. No stated cut-off is given here; in the data, active means inhibition above about 50%; inactive means the rest.

SMILES	mHTT CaM bind	Pf apPOL inh
COc1ccc2[nH]cc(CCN3CC(C(=O)Nc4nnc(C(C)(C)C)s4)CC3=O)c2c1 (stereo unspecified)	n	n
Cc1ccc(S(=O)(=O)NCCC2CCN(C(=O)c3ccc(F)cc3)CC2)cc1C	n	n
CCNc1cc(N2CCCC(CCC(=O)Nc3ccc(OC)cc3OC)C2)ncn1 (stereo unspecified)	n	n
Cc1ccccc1OCC(=O)Nc1cccn2ncnc12	n	n
Nc1cc(C2CCN(C(=O)Nc3ccc(Br)cc3F)CC2)no1	n	n
COc1ccc(NC(=O)CCC2CCN(c3cc(NC4CC4)ncn3)CC2)c(OC)c1	n	n
Cc1cc(C)c(N2C(=O)NC(=O)/C(=C\c3ccc([N+](=O)[O-])o3)C2=O)c(C)c1	60	n
COc1cccc(C(=O)N2CCc3c(c(C(=O)NCc4ccc(Cl)cc4)nn3C)C2)c1	90	n
NC(=O)c1ccc(-c2nnc(Nc3ccc(C(=O)Nc4ccccc4)cc3)c3ccccc23)cc1	87	n
c1cc(CN2CCCCC2c2nc(C3CC3)no2)ccn1 (stereo unspecified)	n	n
COCCN1COc2ccc3c(=O)c(-c4ccccc4OC)c(C)oc3c2C1	n	n
Cc1ccc(N2NC(=O)/C(=C\c3ccc(N(C)C)cc3)C2=O)cc1Cl	n	n
Clc1ccc(-c2cn3c(n2)CCC3)cc1Cl	n	n
Cc1ccc(Nc2cc(C)nc(-c3ccccc3O)n2)cc1	n	n
COc1ccc(-c2nc3ccccc3n2C(C)C)cc1OC	n	n
Cc1ccccc1-c1ccc(CN2C(C)C(=O)N(Cc3cn(Cc4ccco4)nn3)CCS2(=O)=O)cc1 (stereo unspecified)	92	n
COc1ccc(-c2csc(/C(C#N)=C/c3ccco3)n2)cc1	n	n
Cc1ccc(C(=O)N2CCC(n3nc(-c4ccsc4)ccc3=O)CC2)cc1	100	n
COC(=O)C(C)NC(=O)N1CCC2(CC1)Nc1cc(F)ccc1-n1cccc12 (stereo unspecified)	n	n
COc1ccc(S(=O)(=O)Nc2ccc3c(c2)OCO3)cc1Br	n	x
O=C(Oc1ccc2c(c1)OC(=Cc1ccco1)C2=O)c1cccs1	58.2	n
O=C(Cc1cccc(F)c1)Nc1nnc(C2CC(=O)N(c3ccccc3)C2)o1 (stereo unspecified)	n	n
COc1ccc(CNC(=O)C2CC(=O)N(CCc3c[nH]c4ccc(F)cc34)C2)cc1 (stereo unspecified)	n	n
CCCCC[C@H](C)N1C[C@H](COCc2ccccc2)Oc2cc(N3CC[C@H](N(C)C)C3)ccc2S1(=O)=O	n	n
COc1ccc2c(c1)Nc1ccccc1S2	62.7	x
SMILES	mHTT CaM bind	Pf apPOL inh
O=C(Cc1cccc(F)c1)N1CCCC(c2ccnc(Nc3ccccc3)n2)C1 (stereo unspecified)	90	n
Cc1ccc(N=Cc2cc3ccccc3[nH]c2=O)cc1	57	n
N#CC1=C(N)N(c2cccc(Br)c2)C2=C(C(=O)CCC2)C1c1cccs1 (stereo unspecified)	68	n
O=C(NNC(=O)c1cc2cc(Br)ccc2oc1=O)c1ccc(O)cc1O	54.5	72.7
Cc1c(C(=O)O)c(-c2ccccc2)nn1-c1ccccc1	n	n
CCOc1ccccc1C(=O)NCCn1nc(C)cc1C	n	n
O=C(c1ccccc1)N1CCc2nc3cc(-c4ccccc4Cl)[nH]n3c(=O)c2C1	n	n
O=C(Cc1c(F)cccc1Cl)N1CCc2nc3cc(-c4ccccc4)[nH]n3c(=O)c2C1	n	n
CCN1c2cc(C)ccc2-n2cccc2C12CCN(C(=O)NC(C)C(=O)OC)CC2 (stereo unspecified)	67.7	n
CC(C)C(=O)N1CCCC(c2ccnc(Nc3cccc(F)c3)n2)C1 (stereo unspecified)	n	n
CCC(C)(C)C1CCc2c(sc(N)c2C#N)C1 (stereo unspecified)	x	97
Cc1cc(C)nc(SCC(=O)N2CCCc3ccccc32)n1	n	n
Cc1ccc(C2=NN3C(C2)c2ccccc2OC32CCCCC2)o1 (stereo unspecified)	53.0	n
COc1ccccc1NC(Nc1ccccc1OC)=C(/C=C(\Cl)[N+](=O)[O-])[N+](=O)[O-]	73	n
O=C(Nc1cc(Cl)cc(Cl)c1)N1CCCN(Cc2ccccc2)CC1	x	n
COc1ccc(C2=NN(C(=O)c3ccccc3Cl)C(c3cccc([N+](=O)[O-])c3)C2)cc1 (stereo unspecified)	n	n
Cc1ccc(Nc2nccc(C3CCCN(C(=O)Cc4cccs4)C3)n2)cc1 (stereo unspecified)	63	n
CCCc1ccc(OC(=O)OCC(C)C)cc1	n	n
CNC(=S)NNC(=O)c1ccsc1	x	n
Cc1oc2ccn(Cc3ccccc3F)c(=O)c2c1C(=O)N1CCCC(C)C1 (stereo unspecified)	n	n
CC1(CO)CCCN1C(=O)Cc1ccsc1 (stereo unspecified)	n	n
O=C(NCc1ccncc1)c1ccc2ncnc(N3CCCCC3)c2c1	n	n
COc1ccccc1C(=O)N1CCN(Cc2cccc(Br)c2)CC1	n	n
